Reference: PubChem BioAssay (Tox21)
Results filed as inconclusive are left out. Values without a mark were called inactive. Activity calls are given as the source filed them. Calls follow the shape of the dose curve; as a rule, active = well fitted cell-killing curve with a large enough effect in the repeat runs; inconclusive = weak or mixed curves, or effect the other way; inactive = flat fitted curve, though single readings scatter.

Experiment: cAMP Responsive Elements (CRE) small molecule agonists, cell-based qHTS assay: qHTS cell viability counter screen (AID 2060914);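 also: viability read after 3 h of compound exposure; nearly all actives have a fitted effect of over 50% in size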
Details: CRE-bla HEK293T viability, CellTiter-Glo luminescence, 5 h; series mostly up to 92.4 µM; activity change, negative = cytotoxicity: at the top concentration
Text: National Center for Advancing Translational Sciences [NCATS]
Division of Preclinical Innovation [DPI]
U.S. Environmental Protection Agency [EPA]
National Institutes of Environmental Health Sciences [NIEHS]
National Toxicology Program [NTP]
U.S. Food and Drug Administration [FDA]
CREB (cyclic-AMP Responsive Element Binding Protein) is a cellular transcription factor. It binds to certain DNA sequences called cAMP Responsive Elements (CRE) and regulates the transcription of the genes. […] This cell line can be used to find agonists/antagonists of the cyclic AMP signaling pathway. The activation of the report gene under culture conditions can be detected by fluorescence intensity. This cell line has been used to screen the Tox21 10K compound library to identify agonists that induce oxidative stress. The cytotoxicity of the Tox21 compound library against the CRE-bla cell line was tested in parallel by measuring the cell viability using CellTiter-Glo assay (Promega, Madison, WI) in the same wells.
Tox21 Assay Protocol Summary:
CRE-bla Hek 293T cells were suspended in assay medium (DMEM containing 10% dialyzed FBS, 0.1 mM NEAA, 1 mM sodium pyruvate and 25 mM HEPES) and dispensed at 2,000 cells/5 uL /well into 1536-well black wall/clear bottom plates using a Multidrop Combi (ThermoFisher Scientific, Waltham, MA) dispenser. After the assay plates were incubated at 37 C/5% CO2 for 18 hrs, 23 nL of compounds dissolved in DMSO, positive controls or DMSO only was transferred to the assay plate by a pintool workstation (Kalypsys, San Diego, CA). After the plates were incubated at 37 C/5% CO2 for 3 hrs, 1 uL of LiveBLAzer B/G FRET substrate (Invitrogen, Carlsbad, CA) was added to each well using Bioraptr Flying Reagent Dispenser (FRD, Aurora Discovery, San Diego, CA). The plates were incubated at room temperature for 2 h, then fluorescence intensities were measured using an Envision plate reader (PerkinElmer, Shelton, CT) at Excitation 405nm, Emission 460nm and 530nm. The % activity was determined from the ratio of 460nm/530nm. For cell viability readout that measures cytotoxicity, 4 uL /well of CellTiter-Glo reagent was added into the assay plates using Bioraptr FRD. After 30 min incubation at room temperature, the luminescence intensity in the assay plates was measured using a ViewLux (PerkinElmer, Shelton, CT) plate reader.
% is scaled to controls: 0 for no effect and ±100 for the full control effect.

Row | Compound | activity change, negative = cytotoxicity | Potency
1 | CCCCCCCC/C=C/C(=O)O | -1.06% [at 42.5 µM] | –
2 | COC(C)(OC)OC | 14% | –
3 | CNCCCCOc1ccccc1Cc1ccccc1 | -21.8% [at 42.5 µM] | –
4 | CCOCCOCCOCC | -11.4% | –
5 | CCCc1ccc(N)cc1 | 2.96% | –
6 | CCCCN1C[C@H](O)[C@@H](O)[C@H](O)[C@H]1CO | -13.4% [at 42.5 µM] | –
7 | CC(=O)OC(C)(C)C | 2.87% | –
8 | O=S(=O)(O)c1cc(I)c(O)c2ncccc12 | 2.91% [at 42.5 µM] | –
9 | CC(C)=CCCC(C)O (stereo not given) | 0.967% | –
10 | C=CC(C)(C)C | -0.611% | –
11 | NCCOCCN | -4.73% | –
12 | CCc1ccc(C)cc1 | 5.28% | –
13 | COc1cc(NS(=O)(=O)c2ccc(N)cc2)nc(C)n1 | -15.7% [at 42.5 µM] | –
14 | CCN(O)CC | -9.54% | –
15 | CC(=O)c1cccnc1 | -4.98% | –
16 | CC(CNC1CCCCC1)OC(=O)c1ccccc1 (stereo not given) | -15% [at 42.5 µM] | –
17 | O[C@@H]1CO[C@H]2[C@@H]1OC[C@@H]2O | -0.622% [at 42.5 µM] | –
18 | CCCCCCC(O)CO (stereo not given) | 9.19% | –
19 | CN(C)CCCN1c2ccccc2Sc2ccccc21 | 8.6% [at 42.5 µM] | –
20 | CC(C)CCCC(C)NCCC(C)C (stereo not given) | -8.04% [at 42.5 µM] | –

Row | Compound | activity change, negative = cytotoxicity | Potency
21 | CC1(C)O[C@@H]2C[C@H]3[C@@H]4CCC5=CC(=O)CC[C@]5(C)[C@@]4(F)[C@@H](O)C[C@]3(C)[C@]2(C(=O)CCl)O1 | 6.6% [at 42.5 µM] | –
22 | CC1CN(c2ccccc2)NC1=O (stereo not given) | 4.3% | –
23 | O=C(OCCOCCOC(=O)c1ccccc1)c1ccccc1 | – | inactive
24 | FC(F)OC(Cl)C(F)(F)F (stereo not given) | -11% | –
25 | O=[N+]([O-])c1cccc(Cl)c1 | – | inactive
26 | C[C@@H](O)[C@H]1C(=O)N2C(C(=O)O)=C(S[C@@H]3CN[C@H](CNS(N)(=O)=O)C3)[C@H](C)[C@H]12 | -0.905% [at 42.5 µM] | –
27 | Nc1nc(=S)c2[nH]cnc2[nH]1 | -15.6% | –
28 | Nc1ccc(S(=O)(=O)Nc2ccccn2)cc1 | -0.721% [at 42.5 µM] | –
29 | CC(C)c1ccc(O)c(C(C)C)c1 | -12.8% | –
30 | CC[C@H]1CN2CCc3cc(OC)c(OC)cc3[C@@H]2C[C@@H]1C[C@H]1NCCc2cc(OC)c(OC)cc21 | 10.2% | –
31 | CC(=O)[C@H]1CC[C@H]2[C@@H]3C=CC4=CC(=O)CC[C@@]4(C)[C@@H]3CC[C@]12C | -5.21% [at 42.5 µM] | –
32 | CC(C)C(=O)OC/C=C/c1ccccc1 | -5.82% | –
33 | CS(=O)(=O)O | -7.58% | –
34 | CC[C@H](C)COC(=O)/C=C/c1ccc(N=Cc2ccc(OC)cc2)cc1 | -26% | –
35 | O=S(=O)(O)c1ccc(N=Nc2c(O)ccc3ccccc23)cc1 | -23.3% | –
36 | CCN(CC)C(=O)Nc1ccc(OCC(O)CNC(C)(C)C)c(C(C)=O)c1 (stereo not given) | 2.25% [at 42.5 µM] | –
37 | Fc1ccccc1-c1ccccc1 | 7.79% | –
38 | Clc1ccc(Cn2c(CN3CCCC3)nc3ccccc32)cc1 | -9.37% [at 42.5 µM] | –
39 | CC(=O)O[C@H](CC(=O)[O-])C[N+](C)(C)C | 1.28% | –
40 | O=C(O)Cc1sc(-c2ccccc2)nc1-c1ccc(Cl)cc1 | 8.42% [at 42.5 µM] | –
